Bioassay records (PubChem BioAssay)
An excerpt weighted towards active compounds, which were near 21% of everything screened.
TDP1 cell noCPT – qHTS for Inhibitors of human tyrosyl-DNA phosphodiesterase 1 (TDP1): qHTS in cells in absence of CPT | Potency, µM (titrated, usually from 46.2 µM), for inactives: top-dose activity change, negative = growth inhibition, usual class: inhibitors | AID 686978, 2013 | DT40 Tdp1-/- hTDP1 cells, no CPT, ATP luminescence, 48 h | actives 15% (n = 420,000); also: potency is read from the fitted curve at half-maximal effect; % is scaled to controls: 0 for no effect and ±100 for the full control effect; nearly all actives have a fitted effect of over 55% in size
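Cells were dispensed at 400 per well, compounds added by pin tool, plates incubated ≥48 hr at 37 °C, then CellTiter-Glo added for 30 min at room temperature before luminescence reading. Line: DT40 Tdp1-/- complemented with hTDP1; camptothecin omitted.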
D3 ag – agonists of human D3 dopamine receptor; AID 652048; D3R DiscoveRx beta-arrestin cells, luminescence, 90 min; max activation, %; actives 0.58% (n = 410,000); P35462; in the data active = max activation above about 30%; also: 0% is about no effect
Target sequence (P35462 whole entry, looked up): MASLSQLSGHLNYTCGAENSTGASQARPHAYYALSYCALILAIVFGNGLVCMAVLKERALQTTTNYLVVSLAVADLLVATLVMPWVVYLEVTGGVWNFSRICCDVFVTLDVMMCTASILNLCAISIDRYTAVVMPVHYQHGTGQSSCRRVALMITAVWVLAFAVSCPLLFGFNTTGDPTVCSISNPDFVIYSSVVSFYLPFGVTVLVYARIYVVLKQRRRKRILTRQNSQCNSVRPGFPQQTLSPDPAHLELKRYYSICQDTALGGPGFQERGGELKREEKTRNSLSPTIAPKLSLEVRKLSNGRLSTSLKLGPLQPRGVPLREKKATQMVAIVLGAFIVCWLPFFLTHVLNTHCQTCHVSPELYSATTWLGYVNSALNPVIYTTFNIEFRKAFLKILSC
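Cells at 1500/well, incubated overnight, then treated with pinned compounds (dopamine as control) for 90 min at 37 degrees C. DiscoveRx reagent added for 30 - 60 minutes at room temperature; luminescence read.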
D3 antag – antagonists of human D3 dopamine receptor | AID 652054 | D3R cells, DiscoveRx beta-arrestin luminescence, antagonist mode; active compounds read low | actives 2.5% (n = 360,000) | max response, negative = inhibition, % | P35462; in the data active = max response below about -50%; inconclusive = no clear call, values can overlap the other calls; also: % is scaled to controls: 0 for no effect and ±100 for the full control effect
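Cells plated overnight at 1500 cells/well, then exposed to library compounds with dopamine controls for 90 minutes at 37 degrees C. DiscoveRx reagent added for 30–60 minutes at room temperature; luminescence read, quantitative HTS format.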
DT40 TDP1 CPT – DT40-hTDP1 cell growth loss with CPT; Potency, µM (titrated, usually from 46.2 µM), for inactives: at the highest dose activity change, negative = growth inhibition, usual class: inhibitors; actives 12% (n = 420,000); chicken DT40 Tdp1-/-;hTDP1 cells + 20 nM CPT, ATP luminescence, 48 h; AID 686979; also: potency is read from the fitted curve at half-maximal effect; % is scaled to controls: 0 for no effect and ±100 for the full control effect; nearly all actives have a fitted effect of over 55% in size
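Chicken DT40 Tdp1-/- cells stably complemented with human TDP1 were seeded at 400 cells/well in medium containing 20 nM camptothecin, exposed to pin-transferred compounds, and grown at 37 °C for at least 48 hr. Viability was read as ATP luminescence.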
ClpP mod – qHTS Assay for Activators of ClpP; actives 1.9% (n = 340,000); purified B. subtilis ClpP, FRET peptide cleavage, 20 min; Potency, µM (titrated, usually from 57.5 µM), for the others: top-dose activity change, negative = active; ATP-dependent Clp protease proteolytic subunit (Bacillus subtilis (strain 168)), P80244; active = well fitted falling curve with a large enough effect; inconclusive = small, poorly fitted or top-dose-only effect; inactive = no such curve, though single readings can be large or run the other way; also: potency is read from the fitted curve at half-maximal effect; the source files actives as falling curves though it sought activators and does not explain the sign; nearly all actives have a fitted effect of over 65% in size
Target sequence (P80244 whole entry, looked up): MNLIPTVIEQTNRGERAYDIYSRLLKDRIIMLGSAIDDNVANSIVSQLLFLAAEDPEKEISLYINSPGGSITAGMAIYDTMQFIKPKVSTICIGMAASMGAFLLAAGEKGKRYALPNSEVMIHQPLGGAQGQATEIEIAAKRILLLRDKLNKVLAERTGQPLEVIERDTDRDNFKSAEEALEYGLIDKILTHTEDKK
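FRET quenching reversal measured ClpP activation: 10 microg/mL B. subtilis ClpP at pH 8 with the FRET-FV decapeptide, read at 430 nm after 320 nm excitation. The 20-min minus 0-min signal was scaled between DMSO/no-enzyme wells and ADEP (5.8 microM final).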
IL1B secr inh – blocks inflammasome-driven IL-1 beta release; actives 4.7% (n = 360,000); THP-1 LPS/ATP IL-1B secretion, AlphaLISA, 16 h; active compounds read low; activity change, % at 57.5 µM; in the data active = activity change below about -50%; inconclusive = mostly about -30% to -49%; also: % is scaled to controls: 0 for no effect and ±100 for the full control effect
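THP-1 cells pretreated 1 hr with compounds (up to 57.5 uM final), then stimulated with LPS (250 ng/mL final) plus ATP (1.25 mM final); secreted IL-1B measured by AlphaLISA after 16 hr, decreased signal indicating inhibition.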
Starred values were filed as active, the others as inactive; [ ] = another dose, or the depositor's remark. Unless noted, calls follow the shape of the dose curve; as a rule, active = well fitted inhibition curve with a large enough effect; inconclusive = small, poorly fitted or top-dose-only effect; inactive = flat fitted curve, though single readings scatter.

How did CCOC(=O)C1CCN(S(=O)(=O)c2ccc3c(c2)CCCN3C(C)=O)CC1 do in these assays?
TDP1 cell noCPT: -18%; D3 ag: -3; D3 antag: -2; DT40 TDP1 CPT: -6%; ClpP mod: 2%; IL1B secr inh: 73

Results for COc1ccc(S(=O)(=O)CCC(=O)N2CCN(c3ccc([N+](=O)[O-])cc3)CC2)cc1 ?
TDP1 cell noCPT: 3.7µM*; D3 ag: -2; D3 antag: 10; DT40 TDP1 CPT: 10µM*; ClpP mod: 1%; IL1B secr inh: inconclusive

How did Cc1cccc(Nc2ccc([N+](=O)[O-])cn2)c1 do in these assays?
TDP1 cell noCPT: -24%; D3 ag: -3; D3 antag: inconclusive; DT40 TDP1 CPT: -4%; ClpP mod: 1%; IL1B secr inh: -10

What do the screens show for `COc1ccccc1-c1cc(C(=O)NC(C)c2ccccc2)no1` (configuration not stated)?
TDP1 cell noCPT: -19%; D3 ag: -29; D3 antag: -58*; DT40 TDP1 CPT: inconclusive; ClpP mod: inconclusive; IL1B secr inh: -6

What do the screens show for `CCN(CC)C(=O)c1sc2c(c1C)c(=O)n(Cc1ccccc1)c(=O)n2Cc1cc(C)ccc1C`?
TDP1 cell noCPT: inconclusive; D3 ag: -1; DT40 TDP1 CPT: inconclusive; ClpP mod: 1%

Results for COc1cccc(CNC(=O)c2ccc3c(c2)nnn3C2CCCC2)c1 ?
TDP1 cell noCPT: -26%; D3 ag: -9; DT40 TDP1 CPT: inconclusive; ClpP mod: 0%

What do the screens show for `CC(=O)N(C)C[C@@H]1Oc2ncc(C#Cc3ccc(F)cc3)cc2C(=O)N([C@@H](C)CO)C[C@H]1C`?
TDP1 cell noCPT: -21%; D3 ag: 1; D3 antag: 12; DT40 TDP1 CPT: -8%; ClpP mod: -7%; IL1B secr inh: 21

Results for C=CCN(c1ccccc1)S(=O)(=O)c1cccc(C(=O)Nc2cccc(C)n2)c1 ?
TDP1 cell noCPT: 23µM*; D3 ag: -8; D3 antag: -21; DT40 TDP1 CPT: 18µM*; ClpP mod: -3%; IL1B secr inh: -15

Results for C=CCC[C@H](Cc1ccc(F)cc1)C(=O)OC[C@H](Cc1c[nH]c2ccccc12)NC(=O)[C@H](CC=C)CC(=O)N[C@H](CO)Cc1ccccc1 ?
TDP1 cell noCPT: inconclusive; D3 ag: 9; D3 antag: 5; DT40 TDP1 CPT: inconclusive; ClpP mod: -1%; IL1B secr inh: -8

What do the screens show for `Cc1oc(-c2ccccc2Cl)nc1CS(=O)CC(=O)N1CCN(c2ccccc2)CC1` (configuration not stated)?
TDP1 cell noCPT: -25%; D3 ag: 10; D3 antag: 4; DT40 TDP1 CPT: -23%; ClpP mod: 1%; IL1B secr inh: -15

What do the screens show for `Cc1cccc(CN2CCC(C(N)=O)CC2)c1`?
TDP1 cell noCPT: 8%; D3 ag: 2; D3 antag: 7; DT40 TDP1 CPT: 2%; ClpP mod: 2%; IL1B secr inh: 10

What do the screens show for `CCN(c1ccccc1C)S(=O)(=O)c1nnc(NC(=O)c2ccccc2C)s1`?
TDP1 cell noCPT: 18µM*; D3 ag: -18; DT40 TDP1 CPT: inconclusive; ClpP mod: -5%

Results for CCN(CC)C(=O)C1CCN(S(=O)(=O)c2ccc3c(c2)CCCN3C(C)=O)CC1 ?
TDP1 cell noCPT: inconclusive; D3 ag: 7; DT40 TDP1 CPT: 23µM*; ClpP mod: 1%

How did CC(C)Oc1ccc(CNC(=O)c2ccc3c(c2)N(C)CCS3)cc1 do in these assays?
TDP1 cell noCPT: inconclusive; D3 ag: -9; D3 antag: -74*; DT40 TDP1 CPT: inconclusive; ClpP mod: 4%; IL1B secr inh: inconclusive

Results for Clc1cc(Cl)c(OCC#CI)cc1Cl ?
TDP1 cell noCPT: 1.9µM*; D3 ag: 2; DT40 TDP1 CPT: 1.7µM*

How did CC(=O)Nc1cc(-c2ccc(N3CCN(C)CC3)cc2)cn2c(-c3ccccc3)cnc12 do in these assays?
TDP1 cell noCPT: 16µM*; D3 ag: -10; D3 antag: 0; DT40 TDP1 CPT: 21µM*; ClpP mod: -20%

What do the screens show for `COc1ccc(NC(=O)CN(C)C(=O)c2cccc(S(=O)(=O)N3CC4(C)CC3CC(C)(C)C4)c2)cc1` (configuration not stated)?
TDP1 cell noCPT: inconclusive; D3 ag: -1; D3 antag: -1; DT40 TDP1 CPT: inconclusive; IL1B secr inh: -72*

What do the screens show for `Cc1ccnn1CCC(=O)N1CCCC(Nc2ccc(C(C)C)cc2)C1` (configuration not stated)?
TDP1 cell noCPT: 16µM*; D3 ag: 11; D3 antag: 6; DT40 TDP1 CPT: 21µM*; ClpP mod: 0%; IL1B secr inh: 33

What do the screens show for `CN(C)S(=O)(=O)c1cccc(NC(=O)CCCc2nc3ccccc3c(=O)[nH]2)c1`?
TDP1 cell noCPT: 0%; D3 ag: -15; D3 antag: -7; DT40 TDP1 CPT: -3%; ClpP mod: -2%; IL1B secr inh: 18

Results for O=C(COC(=O)CCSc1ccc(F)cc1)NCc1ccc(F)cc1 ?
TDP1 cell noCPT: -1%; D3 ag: -20; D3 antag: -10; DT40 TDP1 CPT: inconclusive; ClpP mod: 0%; IL1B secr inh: 3

Results for OC(CC1CC12c1ccccc1-c1ncccc12)(c1ccccc1)c1ccccc1 (configuration not stated) ?
TDP1 cell noCPT: 16µM*; D3 ag: -13; D3 antag: -29; DT40 TDP1 CPT: inconclusive; ClpP mod: -6%; IL1B secr inh: inconclusive

How did CCN(CC)S(=O)(=O)c1cc(NS(=O)(=O)c2cccc(C(=O)O)c2)ccc1C do in these assays?
TDP1 cell noCPT: -12%; D3 ag: 18; D3 antag: 11; DT40 TDP1 CPT: 1%; IL1B secr inh: -8

How did O=C(c1ccc2c(c1)OCO2)N(Cc1cc2ccc(F)cc2nc1N1CCC(O)CC1)CC1CCCO1 (configuration not stated) do in these assays?
TDP1 cell noCPT: inconclusive; DT40 TDP1 CPT: 5%[9.04 µM]

How did CC(C)C(=O)Nc1cccc(-c2cnc3ccccc3n2)c1 do in these assays?
TDP1 cell noCPT: -24%; D3 ag: 5; D3 antag: 4; DT40 TDP1 CPT: -18%; ClpP mod: 1%; IL1B secr inh: 22

Results for COCCn1c(SCC(=O)NCCCN2CCCC2=O)nc2sc3c(c2c1=O)CCCC3 ?
TDP1 cell noCPT: 0%; D3 ag: -6; D3 antag: -12; DT40 TDP1 CPT: 4%; ClpP mod: -4%; IL1B secr inh: 0

Results for O=C(CSc1nccn1-c1ccccc1)Nc1nc2ccccc2s1 ?
TDP1 cell noCPT: inconclusive; D3 ag: -10; DT40 TDP1 CPT: inconclusive; ClpP mod: -2%
